Source: PubChem (National Center for Advancing Translational Sciences (NCATS))
Compounds with a hit are over-represented: about 9.4% of the library has one in this group of screens.
ELG1 genotox: inducers of genotoxicity in HEK293T ELG1-luciferase cells. hit rate 1.3% among 330,000. Potency, µM (doses to about 46 µM), most hits filed as activators. HEK293T ELG1-luciferase reporter, luminescence, 16 h; further: nearly all actives have a fitted effect of over 60% in size
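Luminescence read-out: rising ELG1-luciferase signal, reflecting elevated ELG1 protein under genetic stress, flags genotoxic compounds. Cells were treated for 16 hr at 37 °C before ONE-Glo detection.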
Rab9 prom act: Rab9 promoter activation. Huh7 Rab9 promoter-luciferase reporter, luminescence, 24 h. hit rate 2.8% among 320,000. Potency, µM (doses to about 9.22 µM), usual class: activators; further: nearly all actives have a fitted effect of over 60% in size
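Huh7 cells stably carrying Rab9 promoter–luciferase reporter, plated 1500 cells/well, compound added after 2 h and incubated 24 h at 37 °C; luciferase luminescence then read after 10 min with detection reagent.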
FLuc counter: firefly luciferase modulation, counter-screen for miR-21 project; P08659; Potency, µM (titrated, usually from 57.5 µM), actives largely listed as inhibitors; purified FLuc, Km substrates, luminescence inhibition; hit rate 6.9% among 360,000; AID 588342; further: nearly all actives have a fitted effect of over 55% in size
Target sequence (P08659 whole entry, looked up): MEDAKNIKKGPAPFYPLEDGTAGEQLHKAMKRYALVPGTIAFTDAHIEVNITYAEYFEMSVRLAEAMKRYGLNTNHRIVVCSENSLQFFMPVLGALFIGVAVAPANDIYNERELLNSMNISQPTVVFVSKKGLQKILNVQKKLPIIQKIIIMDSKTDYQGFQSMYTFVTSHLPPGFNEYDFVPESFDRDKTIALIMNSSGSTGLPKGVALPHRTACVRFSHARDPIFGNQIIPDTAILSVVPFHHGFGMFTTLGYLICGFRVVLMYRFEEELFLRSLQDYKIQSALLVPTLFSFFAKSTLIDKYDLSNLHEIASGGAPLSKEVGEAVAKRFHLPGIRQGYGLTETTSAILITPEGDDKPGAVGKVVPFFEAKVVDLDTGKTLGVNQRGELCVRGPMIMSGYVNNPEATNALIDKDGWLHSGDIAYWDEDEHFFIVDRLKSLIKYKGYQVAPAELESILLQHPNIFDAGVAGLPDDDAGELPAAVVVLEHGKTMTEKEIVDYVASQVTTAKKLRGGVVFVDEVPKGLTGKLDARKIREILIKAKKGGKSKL
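Purified P. pyralis luciferase (10nM final) with 10uM D-luciferin and 10uM ATP (Km levels) in 50mM Tris acetate pH 7.5, 10mM Mg acetate, 0.01% Tween-20, 0.05% BSA; qHTS 6-point titration, ~60 µM downward; luminescence read.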
NPC1 promoter act: NPC1 promoter activation; Huh7 NPC1 promoter luciferase reporter, 24 h; Potency, µM (doses to about 9.22 µM), usual class: activators; AID 485313; hit rate 2.4% among 320,000; further: nearly all actives have a fitted effect of over 60% in size
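Huh7 cells stably carrying NPC1 promoter–luciferase, plated in Opti-MEM with 10% FBS for 2 h, were exposed to compound in DMSO for 24 h at 37 °C; luciferase reagent was added for 10 min and luminescence read.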
ELG1 repair inh: blocks ELG1-dependent DNA repair in HEK293T cells | HEK293T ELG1-luciferase reporter, luminescence, 16 h; DNA damage induced by 5-fluorouridine | Potency, µM (top dose mostly 46.1 µM), hits mostly inhibitors | hit rate 2.3% among 330,000 | AID 504467; further: nearly all actives have a fitted effect of over 55% in size
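Overnight (16 hr) co-exposure of 2,000 cells/well to 5-fluorouridine and compound at 37 °C preceded detection. Luciferase was quantified via ONE-Glo luminescence; loss of signal denotes inhibition.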
SMN2 splice up: SMN2 splice variant enhancement | HEK293 SMN2-luciferase splicing reporter, luminescence, 30-36 h | hit rate 2.8% among 210,000 | AID 1458 | Potency, µM (series often up to 46.1 µM), hits mostly activators; further: nearly all actives have a fitted effect of over 55% in size
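qHTS luciferase splicing reporter: luminescence rises when SMN2 exon 7 is included in transfected HEK293 cells. Compound exposure lasted 30-36 h at 37C, with 4.5 mM final sodium butyrate as control, followed by a ONE-Glo read.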
Hits are given with their value; i = inactive; ? = inconclusive; nt = no result shown. The call rests on the fitted dose curve; in most records, active means well fitted curve in the direction sought with a large enough effect; inconclusive means small, poorly fitted or top-dose-only effect, or another doubt; inactive means no such curve, though single readings can be large; an effect the other way counts as inactive or inconclusive.

SMILES	ELG1 genotox	Rab9 prom act	FLuc counter	NPC1 promoter act	ELG1 repair inh	SMN2 splice up
COc1ccc(N=c2ssnc2Cl)cc1	i	i	?	i	i	i
c1cncc(Nc2nc(-c3cccnc3)cs2)c1	i	i	?	i	i	i
Cc1c(N/C=C/C(=O)c2cccs2)c(=O)n(-c2ccccc2)n1C	i	i	?	i	i	i
CCC(=O)Nc1cccc(-c2cn3ccccc3n2)c1	i	?	11µM	?	?	?
CN(c1ccccc1)S(=O)(=O)c1cccc(C(=O)NNC(=O)c2ccccc2)c1	i	i	i	i	?	i
CCC1CCCCN1C(=O)CSc1nnc(-c2cccc(Cl)c2)o1 (stereo not given)	18µM	i	?	i	?	?
COc1ccc(-c2nc(CSc3nncn4c3cc3sccc34)c(C)o2)cc1OC	nt	nt	i	nt	nt	nt
Cc1ccc(CCNC(=O)c2c(C)oc3ncn(CC(C)C)c(=O)c23)cc1	nt	nt	i	nt	nt	nt
Cc1ccc(NC(=O)c2ccc(F)c(S(=O)(=O)N3CCOCC3)c2)cc1F	i	i	i	i	i	i
Cc1cc(N/N=C/c2ccccc2)nc(NCc2ccccc2)n1	i	i	6.01µM	i	?	i
C/C(=N/NC(=O)OC(C)(C)C)c1ccco1	?	2.5µM	19µM	?	?	14µM
Cc1ccc(NC(=O)COc2ccccc2C(=O)NCCc2ccccc2)cc1	i	i	21µM	i	?	nt
CCOc1ccc(-c2noc(CCC(=O)O)n2)cc1	i	i	12µM	i	?	i
Clc1ccc(-c2cc(CSc3ccccc3)on2)cc1	?	3.16µM	2.39µM	4.47µM	?	12.6µM
COc1ccc(C(=O)N=c2nc3ccccn3s2)cc1	0.37µM	0.25µM	0.095µM	0.13µM	?	nt
CCCCN(C)CCCNC(=O)Cn1ncc2c3ccccc3n(Cc3cc(C)ccc3C)c2c1=O	nt	nt	i	nt	nt	?
Cc1ccc(NC(CC(=O)c2ccccc2)c2ccc(F)cc2)cc1 (stereo not given)	i	i	i	i	?	i
O=C(NC1CCCC1)c1cc(-c2cccc(Cl)c2)on1	18µM	2.8µM	15µM	2.8µM	?	nt
O=C(O)c1cccnc1SCc1cn2cc(Br)ccc2n1	i	i	24µM	i	i	i
C=CCNC(=O)/C(C#N)=C/c1ccccc1Cl	i	i	?	i	?	i
Cc1noc(NS(=O)(=O)c2ccc(NC(=O)c3ccc(OC(C)C)cc3)cc2)c1C	i	i	13µM	i	i	nt
CCCCC1=CC2=C(OC(C)=O)C(=O)C(C)(OC(=O)c3ccc(Cl)nc3)C(=O)C2=CO1 (stereo not given)	nt	nt	nt	nt	nt	i
O=C(Oc1ccc(Cl)cc1)c1cc(-c2ccc3c(c2)OCCO3)on1	nt	nt	6µM	nt	nt	nt
O=C1NC(=Nc2ccccc2)S/C1=C\C=C\c1ccco1	?	i	19µM	i	?	14µM
COc1ccc(NC(=O)Nc2nnc(N(C)C3CCCCC3)s2)c(OC)c1	nt	nt	i	nt	nt	nt
SMILES	ELG1 genotox	Rab9 prom act	FLuc counter	NPC1 promoter act	ELG1 repair inh	SMN2 splice up
CCc1ccc(-c2cc(C(=O)N/N=C/c3c[nH]c4ccccc34)[nH]n2)cc1	i	i	4.3µM	i	?	i
Cc1ccc(C(=O)N=c2sccn2C)cc1S(=O)(=O)N1CCOCC1	?	1.4µM	?	4µM	?	nt
O=C(O)c1ccc(/C=N/NC(=O)c2ccc3c(c2)OCCO3)cc1	?	i	6.7µM	i	?	nt
CC(=O)c1cnc(-c2ccccn2)s1	i	i	i	i	i	i
CC(=O)c1sc(Nc2ccccn2)nc1C	?	i	?	i	?	i
CSc1ccccc1-c1nnc(-c2ccccc2)o1	?	3.2µM	3.4µM	i	?	11µM
COc1ccc(C(=O)Nc2ccc3c(c2)OCCO3)cc1[N+](=O)[O-]	i	?	11µM	i	i	i
COc1ccc(/C=C/C(=O)Nc2cc(=O)n(C)c(=O)n2C)cc1	i	i	9.5µM	i	?	i
Cc1ccc(-c2nc(NC(=O)CSc3nc(C)nc4sc5c(c34)CCCC5)ns2)cc1	nt	nt	i	nt	nt	i
COc1ccccc1-c1noc(CCCC(=O)Nc2cc(C)ccc2C)n1	nt	nt	i	nt	nt	i
CN(C)/C=C/C(=O)c1cnc(-c2ccccc2)s1	?	1.4µM	11µM	2µM	?	11µM
CC(=O)Nc1nccc(-c2cc(-c3ccccc3)no2)n1	?	2.2µM	?	3.5µM	?	nt
CCN1CCN(Cc2ccc(NC(=O)c3cc(NC(=O)C(=O)c4c[nH]c5ccccc45)cc(OC)c3)cc2C(F)(F)F)CC1	i	i	9.53µM	i	i	nt
COc1ccc(CCNC(=O)c2cc3c(=O)n4ccccc4nc3n(C3CCCCC3)c2=N)cc1	i	i	i	i	23µM	nt
CN(C(=O)CSc1nc(C2CCCC2)nc2c1c(=O)n(C)c(=O)n2C)c1ccccc1	nt	nt	i	nt	nt	nt
COc1ccc(C(=O)Cc2ccc(OC)c(OC)c2)cc1	?	i	?	?	?	i
COC(=O)C1=C(O)/C(=C\c2cc(C)n(-c3ccc(F)cc3)c2C)N=C1C	i	i	?	i	i	i
C/C(=N\NC(=O)c1ccc2c(c1)OCO2)c1ccco1	i	0.794µM	9.53µM	?	?	12.6µM
Cc1ccc(O)c(NC(=S)NC(=O)c2ccccc2Cl)c1	i	i	17µM	i	i	?
COc1ccc2c(c1)NC(c1ccc(OCC(C)C)cc1)=NC(c1ccncc1)=N2	nt	nt	i	nt	nt	i
COc1ccccc1C(=O)NCc1nc2cccnc2n1Cc1ccc(F)cc1	nt	nt	i	nt	nt	nt
O=C(COc1ccccc1Cl)OCc1cc(=O)n2nc(C3CCCCC3)sc2n1	nt	nt	i	nt	nt	nt
C=C(C#N)C(=O)OCC	nt	nt	nt	nt	nt	i
O=C(/C=C\Nc1cccc(F)c1)c1ccc2c(c1)OCO2	0.15µM	?	0.12µM	0.32µM	?	nt
Cc1ccc(C)c(N2CCN(C(=O)C3CCCN(c4ncnc5c4nc4n5CCCCC4)C3)CC2)c1 (stereo not given)	i	i	i	i	13µM	nt
SMILES	ELG1 genotox	Rab9 prom act	FLuc counter	NPC1 promoter act	ELG1 repair inh	SMN2 splice up
COc1ccccc1C(=O)Nc1ccc(NC(=O)c2ccco2)cn1	?	?	6µM	?	?	nt
O=C(NCCc1ccccc1)c1cccs1	2.91µM	2.82µM	10.7µM	2.82µM	?	11.2µM
C/C(=N/NC(=O)c1cccs1)c1ccco1	?	?	17µM	i	?	?
Cc1cccc(C)c1NC(=O)Cn1nnc(C(=O)Nc2c(C)cccc2C)c1N	nt	nt	i	nt	nt	i
CC1=C(C(=O)Nc2cccnc2)C(c2cccc(O)c2)n2nc(SCc3ccccc3)nc2N1 (stereo not given)	nt	nt	i	nt	nt	nt
COc1ccc(CC(=O)Nc2nc(-c3ccncc3)cs2)cc1	i	i	i	i	18µM	i
